RGS4 inhibitor: Inhibitors of Regulator of G Protein Signaling (RGS) 4: qHTS; Regulator of G-protein signaling 4 (Homo sapiens), P49798; Transcreener GDP fluorescence polarization, RGS4-accelerated GTP hydrolysis; Potency, µM (top dose mostly 114 µM), for the others: at the highest dose activity change, negative = inhibition, usual class: inhibitors; 0.039% of 390,000 active; AID 504845, 2011; also: potency is read from the fitted curve at half-maximal effect; % is scaled to controls: 0 for no effect and ±100 for the full control effect; nearly all actives have a fitted effect of over 75% in size
Target sequence (P49798 whole entry, looked up): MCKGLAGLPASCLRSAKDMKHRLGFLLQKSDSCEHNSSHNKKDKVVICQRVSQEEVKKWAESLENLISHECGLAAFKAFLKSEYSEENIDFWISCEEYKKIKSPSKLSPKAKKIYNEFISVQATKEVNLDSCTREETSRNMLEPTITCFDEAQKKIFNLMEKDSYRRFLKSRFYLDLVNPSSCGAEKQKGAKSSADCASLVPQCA
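MLSMR compounds (23 nl, pin-transferred) preincubated 10 min at room temperature with a 500nM (2x) first reagent, then RGS4 at 900nM (2x) plus Transcreener GDP mix added; fluorescence polarization (620/688 nm) read before and after 90 min at 30 °C.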
LDHA block: qHTS assay for inhibitors of human lactate dehydrogenase | purified LDHA, NADH/diaphorase-resazurin fluorescence; active compounds read low | AID 1347041, 2019 | activity change, % (values are at about 110 or 230 µM) | 0.15% of 480,000 active | L-lactate dehydrogenase A chain (Homo sapiens), P00338; in the data active = activity change below about -30%; inconclusive = mostly about -25% to -30%;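 also: plate controls were DMSO wells for no effect and wells without enzyme for full effect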
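Enzyme activity of human lactate dehydrogenase 5 (2 nM; 0.06 mM NADH, 0.2 mM pyruvate, 5 min, RT) is measured via a resazurin/diaphorase fluorescence readout of residual NADH.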
Mito fusion yeast: qHTS Assay for Small Molecule Inhibitors of Mitochondrial Division or Activators of Mitochondrial Fusion; S. cerevisiae fusion-defective mutant growth rescue, CellTiterGlo 48 h; Potency, µM (top dose mostly 46.1 µM), for inactives: top-dose growth rescue (activation), most hits filed as activators; 0.23% of 320,000 active; AID 485298, 2010; also: potency is read from the fitted curve at half-maximal effect; % of control where 0% means no effect; nearly all actives have a fitted effect of over 45% in size
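Read-out: ATP-based luminescence (CellTiterGlo, 10 min ambient) reporting growth of fusion-defective ts yeast after 48 hours at 37C on glycerol/ethanol YPEG medium in the presence of compound.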
mIDH1 inhibitor: qHTS for Inhibitors of mutant isocitrate dehydrogenase 1 (IDH1): qHTS; Isocitrate dehydrogenase [NADP] cytoplasmic (Homo sapiens), O75874; IDH1-R132H enzyme, NADPH consumption, diaphorase/resazurin fluorescence; Potency, µM (top dose mostly 76.6 µM), inactives show top-dose activity change, negative = inhibition, most hits filed as inhibitors; 0.093% of 390,000 active; also: potency is read from the fitted curve at half-maximal effect; % is scaled to controls: 0 for no effect and ±100 for the full control effect; nearly all actives have a fitted effect of over 65% in size
Target sequence (O75874 whole entry R132H, stated change not applied): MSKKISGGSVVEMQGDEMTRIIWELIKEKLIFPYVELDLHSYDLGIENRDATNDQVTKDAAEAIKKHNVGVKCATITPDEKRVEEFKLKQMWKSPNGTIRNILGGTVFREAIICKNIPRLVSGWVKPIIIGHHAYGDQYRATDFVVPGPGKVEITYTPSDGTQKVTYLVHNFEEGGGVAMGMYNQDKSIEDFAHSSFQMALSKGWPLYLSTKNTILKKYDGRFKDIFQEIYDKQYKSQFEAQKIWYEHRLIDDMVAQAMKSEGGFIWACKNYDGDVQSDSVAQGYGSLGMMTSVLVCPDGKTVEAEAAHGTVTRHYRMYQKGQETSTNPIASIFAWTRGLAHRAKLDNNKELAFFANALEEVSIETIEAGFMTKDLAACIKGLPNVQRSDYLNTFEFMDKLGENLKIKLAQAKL
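IDH1-R132H (0.5 ug/mL) preincubated 30 min with compound, then NADPH (0.016 mM) and alpha-KG (2 mM) added; 80 min at RT, pH 7.5. Remaining NADPH coupled via diaphorase/resazurin to fluorescence (540/590 nm); concentration-response curves normalized to no-enzyme control.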
ClpP mod: qHTS Assay for Activators of ClpP; ATP-dependent Clp protease proteolytic subunit (Bacillus subtilis (strain 168)), P80244; purified B. subtilis ClpP, FRET peptide cleavage, 20 min; 1.9% of 340,000 active; Potency, µM (highest dose often 57.5 µM), inactives show at the highest dose activity change, negative = active; AID 651965, 2013; active = well fitted falling curve with a large enough effect; inconclusive = small, poorly fitted or top-dose-only effect; inactive = no such curve, though single readings can be large or run the other way; also: potency is read from the fitted curve at half-maximal effect; the source files actives as falling curves though it sought activators and does not explain the sign; nearly all actives have a fitted effect of over 65% in size
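Buffer: 100 mM Tris/HCl pH8, 100 mM KCl, 0.05% low protease BSA, 2.5% glycerol, 0.01% Tween-20. ClpP 10 microg/mL final; 20 min RT; delta FRET normalized to ADEP and DMSO controls.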
S-ASM inh: Inhibitors of Secretory Acid Sphingomyelinase (S-ASM): qHTS. AID 504937, 2011. 0.006% of 340,000 active. Potency, µM (highest dose often 57.5 µM), for inactives: at the top dose activity change, negative = inhibition, actives largely listed as inhibitors. placental ASM, HMU-PC fluorogenic substrate, 60 min; also: potency is read from the fitted curve at half-maximal effect
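HMU-PC0 cleavage (9 uM final) by human placental ASM, 60 min at 37 °C following 10 min compound exposure at RT; stopped at pH 10, fluorescence Ex 386/Em 447 nm.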
* = called active by the depositor; i = inactive; ? = inconclusive; nt = no result given; [ ] = dose if it differs, or a comment. This excerpt belongs to a sample that is enriched for hits. Unless noted, calls follow the shape of the dose curve; as a rule, active = well fitted curve in the direction sought with a large enough effect; inconclusive = small, poorly fitted or top-dose-only effect, or another doubt; inactive = no such curve, though single readings can be large; an effect the other way counts as inactive or inconclusive.

SMILES	RGS4 inhibitor	LDHA block	Mito fusion yeast	mIDH1 inhibitor	ClpP mod	S-ASM inh
CC(=O)N1CCN(Cc2csc(-c3ccc(C(F)(F)F)cc3)n2)CC1	nt	6	nt	nt	nt	nt
O=C(O)C1CCC(c2ccc(I)cc2)CC1 (stereo not given)	nt	1	nt	nt	nt	nt
CCOc1ccc(Oc2ccccc2NC(=O)Cc2nc(-c3ccccc3)oc2C)cc1	nt	1	nt	nt	nt	nt
O=C(NNC(=O)c1cc2ccccc2cc1O)Nc1ccc(Br)cc1	8%	0	2%	1%	28µM*	189%
O=C1NC(c2cccc(OCc3ccccc3)c2)Nc2ccccc21 (stereo not given)	3%	0	nt	-1%	32µM*	146%
CCOc1ccc(-c2nnc(-c3ccccc3)o2)cc1	-30%	-6	0%	-3%	28µM*	2%
Cc1cc(Nc2cccc(Cl)c2)nc2ccc(NC(=O)c3ccc(F)cc3Cl)cc12	-6%	-6	nt	5%	28µM*	nt
COc1ccc(C(=O)Nc2cc3c(cc2N2CCCC2)n(C)c(=O)c(=O)n3C)cc1OC	4%	4	nt	6%	32µM*	nt
Clc1cncc(Cl)c1NNc1c2ccccc2nc2ccccc12	-30%	-4	6%	0%	28µM*	i
O=C(Cc1cccs1)N=Nc1c(O)[nH]c2ccccc12	-3%	-1	-15%	-9%	1%	-8%
O=C(Cn1ccc2ccc(OCc3ccccc3)cc21)NC1CC1	nt	-1	nt	nt	nt	nt
Cc1ccc(C)c(NC(=O)CN(C)C(=O)c2ccc3[nH]c4c(c3c2)CC(C)CC4)c1 (stereo not given)	?	3	?	4%	-5%	-8%
CCCCCn1c(=O)[nH]c2cc(C(=O)NCCCN(CC)CC)ccc2c1=O	11%[56.9 µM]	-8	0%	-1%	28µM*	237%
O=C(COc1ccccc1)N1CCC(c2nc3ccccc3o2)CC1	nt	2	nt	nt	nt	nt
CN(C)CCOC(=O)C12CCC3CC(CC(C3)C1)C2	nt	-3	nt	nt	nt	nt
CCCc1cc2c(c(NC(C)=O)n1)c(=O)oc1ccccc12	?	-4	4%	-6%	32µM*	35%
c1ccc(OCc2nc3c4c(ncn3n2)-c2ccccc2CC42CCCC2)cc1	8%	-1	2%	9%	13µM*	0%
Cc1ccc(-c2ccc(/C=C/C(=O)c3ccc(Cl)cc3)o2)cc1Cl	nt	7	nt	nt	nt	nt
O=C(CN1CCC2(CC1)OCCO2)c1ccc2cc[nH]c2c1	26%	-8	0%	-3%	32µM*	19%
COc1ccc(CNC(=O)c2cc(-c3ccc(C)c(C)c3O)n[nH]2)cc1	nt	4	nt	nt	nt	nt
CC(=O)Nc1ccc(S(=O)(=O)N(C)CC(=O)OCC(=O)NNC(=O)c2ccccc2F)cc1	-9%	-6	-2%	0%	11µM*	1%
COc1ccc2oc(C(=O)OCC(=O)N(C)c3ccccc3)c(C)c2c1	3%	-1	10%	3%	nt	5%
Cc1ccc(-c2cc3nc(-c4ccc(Br)cc4)cc(N)n3n2)cc1	-3%	-8	26%	-3%	28µM*	45%
O=C(COc1ccccc1)Nc1nc(-c2ccc(Br)s2)ns1	nt	1	nt	nt	nt	nt
Cc1cccc(NS(=O)(=O)c2cccs2)n1	0%	2	0%	-7%	20µM*	3%
SMILES	RGS4 inhibitor	LDHA block	Mito fusion yeast	mIDH1 inhibitor	ClpP mod	S-ASM inh
COC(=O)C(C)N1C(=O)S/C(=C/c2ccc(C)cc2)C1=O (stereo not given)	nt	-12	nt	nt	nt	nt
COc1ccc(OCCC(=O)OCC(=O)NC(=O)NC2CCCCC2)cc1	-2%	-7	-8%	-1%	20µM*	nt
COC(=O)c1[nH]c2ccc(F)cc2c1NC(C)=O	nt	2	nt	nt	nt	nt
O=C(CCc1nnc2n(Cc3ccc(F)cc3)c(=O)c3ccccc3n12)N1CCN(c2ccccn2)CC1	-4%	0	13µM*	4%	-15%	-1%
Cc1ccc2nc(SCc3cccc([N+](=O)[O-])c3)nc(C)c2c1	17%	2	-1%	5%	4%	-8%
CN(C)c1cccc(C(=O)Nc2cccc(C#N)c2)c1	nt	1	nt	nt	nt	nt
N#CC1(NC(=O)CSc2nc(-c3ccccc3)cs2)CCCCC1	nt	-8	nt	nt	nt	nt
CCOC(=O)C(CC)Sc1ncnc2c1c(-c1ccccc1)cn2-c1ccc(OC)cc1 (stereo not given)	-4%	-3	nt	-10%	22µM*	nt
CCn1nc(NC(=O)c2ccncc2)c2cc3cccc(C)c3nc21	6%	-3	0%	1%	0%	16%
CCOC(=O)N1CCN(C(=O)Cn2c(=O)[nH]c3ccccc3c2=O)CC1	nt	-1	nt	nt	nt	nt
COc1cc2[nH]c(=O)c(C(=O)NCCCN3CCCCC3)c(O)c2cc1OC	-11%	7	0%	10%	3.5µM*	4%
CCOC(=O)c1cn(CC(=O)Nc2cccc(Cl)c2)nn1	9%	-18	-1%	-19%	-3%	-4%
CCc1ccc(CNC(=O)C2CCN(C(=O)c3ccc(-n4ccc5ccccc54)s3)CC2)cc1	-11%	-20	nt	-30%	35µM*	nt
CCCc1cc(=O)oc2cc(C)c3c(C)coc3c12	-4%	0	26%	2%	?	8%
Cc1ccc(NC(=O)CN2CCOCC2)cc1S(=O)(=O)N1CCCCC1	3%	-2	nt	-5%	0%	0%
COc1ccccc1C(NC(C)=O)c1c(O)ccc2ccc(O)cc12 (stereo not given)	-6%	22	nt	-2%	nt	-1%
COc1ccc(C2=NN(c3nc(C(=O)O)cs3)C(O)(C(F)(F)F)C2)c(OC)c1 (stereo not given)	-40%	-63*	0%	-6%	nt	84%
Cc1nn(C)c(I)c1I	nt	2	nt	nt	nt	nt
COc1cc2c(cc1OC)C1=NC(=O)CN1C(SCc1ccccc1)=N2	-7%[11.4 µM]	0	10%	2%	22µM*	224%
